We go through 31 molecules from the supplement of paper PMC13380429.

A number with no mark means an inactive call.

In this assay the test system is Vero E6 infected with SARS-CoV-2. Kind of assay: SARS-CoV-2 infection rate relative to infected DMSO; higher = more infection, active = 60 or less. Conditions: 24 h.
As for `NCCCCCC(O)(P(=O)(O)O)P(=O)(O)O` [neridronic-acid] (10 µM), the SARS-CoV-2 infection rate was 91%.

Consider `C=C(c1ccccc1OCc1cccc(Cl)c1)n1ccnc1` [croconazole] (10 µM), for which the SARS-CoV-2 infection rate was 104%.

Turning to `Cc1cc2c(s1)Nc1ccccc1N=C2N1CCN(C)CC1` [olanzapine] (10 µM), the SARS-CoV-2 infection rate is 108%.

As for `COc1ccc(S(=O)(=O)Nc2c(C)cc(C)cc2C)cc1` (10 µM), the SARS-CoV-2 infection rate is 80.5%.

Consider `O=[N+]([O-])c1cnc(Sc2nnc(O)n2-c2ccc3c(c2)OCCO3)s1` (0.833333 µM), for which the SARS-CoV-2 infection rate was 76.5%.

For the molecule `COc1cc(/C=C/C(=O)N2CCN(CC(=O)N3CCCC3)CC2)cc(OC)c1OC` [cinepazide] (10 µM), the SARS-CoV-2 infection rate is 108%.

Turning to `NC(=O)c1nc(F)cnc1O` [Favipiravir] (10 µM), the SARS-CoV-2 infection rate is 108%.

For `C[C@@H]1CN(Cc2ccc(F)cc2)CCN1C(=O)COc1ccc(Cl)cc1NC(N)=O` (10 µM), the SARS-CoV-2 infection rate was 112%.

For the molecule `O=C(NCc1ccc(Oc2ccccc2)cc1)c1nc(-c2cc(Br)c(O)c(Br)c2)no1` (0.833333 µM), the SARS-CoV-2 infection rate is 100%.

Turning to `C[C@@H]1c2ccccc2CN1CC1=NCCN1` (racemic) (10 µM), the SARS-CoV-2 infection rate was 92.5%.

Turning to `CC(=O)OCC(=O)[C@@]1(O)CC[C@H]2[C@@H]3CCC4=CC(=O)C=C[C@]4(C)[C@@]3(F)[C@@H](O)C[C@@]21C` [isoflupredone-acetate] (10 µM), the SARS-CoV-2 infection rate was 98%.

With `COC(=O)Nc1nc2cc([S+]([O-])c3ccccc3)ccc2[nH]1` (stereo unspecified) [oxfendazole] (10 µM), the SARS-CoV-2 infection rate was 101%.

Turning to `C=CCOc1ccccc1OCC(O)CNC(C)C` (stereo unspecified) [oxprenolol] (10 µM), the SARS-CoV-2 infection rate was 114%.

In the case of `O=C(O)Cc1cccc2c(=O)cc(-c3ccccc3)oc12` [mitoflaxone] (10 µM), the SARS-CoV-2 infection rate is 106%.

Take `O=C(N[C@H]1CCN(C(=O)c2cc(C(F)(F)F)cc(C(F)(F)F)c2)[C@H](Cc2ccc(Cl)cc2)C1)c1ccnc2ccccc12` (10 µM): the SARS-CoV-2 infection rate was 81.5%.

Turning to `O=C(O)/C=C/CO` [trans-4-hydroxycrotonic-acid] (10 µM), the SARS-CoV-2 infection rate was 90.5%.

With `Cc1ccccc1N1CCN(CCc2nnc3n2CCCC3)CC1` [dapiprazole] (10 µM), the SARS-CoV-2 infection rate is 87.5%.

As for `C[C@@H]1C[C@H]2[C@@H]3CCC4=CC(=O)C=C[C@]4(C)[C@@]3(F)[C@@H](O)C[C@]2(C)[C@@]1(O)C(=O)COP(=O)(O)O` (10 µM), the SARS-CoV-2 infection rate was 99%.

As for `NCCc1c[nH]cn1` [histamine] (10 µM), the SARS-CoV-2 infection rate is 114%.

In the case of `c1cc2c(cc1C1CCCCC1)c1c3n2CCNC3CCC1` (stereo unspecified) [tetrindole] (0.833333 µM), the SARS-CoV-2 infection rate was 108%.

Regarding `CCCN(CCC)C(=O)C1=Cc2ccc(-c3ccc(C(=O)N4CCCC4)cc3)cc2N=C(N)C1` [motolimod] (10 µM), the SARS-CoV-2 infection rate is 93%.

On to `CN[C@H]1CN(c2ccc3c(=O)c(C(=O)O)cn(-c4nccs4)c3n2)C[C@@H]1OC` [voreloxin] (0.833333 µM), for which the SARS-CoV-2 infection rate was 104%.

For `COc1cc(N2CCC(N3CCN(C)CC3)CC2)ccc1Nc1ncc(Cl)c(Nc2ccccc2S(=O)(=O)C(C)C)n1` (0.833333 µM), the SARS-CoV-2 infection rate is 102%.

Regarding `COc1ccc2c3c1O[C@H]1C[C@@H](O)C=C[C@@]31CCN(C)C2` [galantamine] (10 µM), the SARS-CoV-2 infection rate was 102%.

Turning to `Nc1nc(=O)n([C@@H]2CS[C@H](CO)O2)cc1F` [emtricitabine] (10 µM), the SARS-CoV-2 infection rate is 114%.

`CN1C(C(=O)Nc2ccccn2)=C(O)c2sccc2S1(=O)=O` [tenoxicam] (10 µM): the SARS-CoV-2 infection rate was 108%.

In the case of `CC1(CN)Cc2ccccc2C1` (10 µM), the SARS-CoV-2 infection rate was 112%.

Take `C=C(c1ccc(C(=O)O)cc1)c1cc2c(cc1C)C(C)(C)CCC2(C)C` [bexarotene] (10 µM): the SARS-CoV-2 infection rate was 108%.

With `O=C(NC[C@H]1CN(c2ccc(N3CCOCC3=O)cc2)C(=O)O1)c1ccc(Cl)s1` [Rivaroxaban (Xarelto)] (10 µM), the SARS-CoV-2 infection rate is 97.5%.

Turning to `CC(=O)O[C@]1(C(C)=O)CC[C@H]2[C@@H]3CCC4=CC(=O)CCC4=C3[C@@H](c3ccc(N(C)C)cc3)C[C@@]21C` [Ulipristal acetate] (10 µM), the SARS-CoV-2 infection rate is 104%.

Take `CC(=O)OCC(=O)[C@@]12OC3(CCCC3)O[C@@H]1C[C@H]1[C@@H]3CCC4=CC(=O)C=C[C@]4(C)[C@@]3(F)[C@@H](O)C[C@@]12C` [amcinonide] (10 µM): the SARS-CoV-2 infection rate is 110%.
